# Hit rate of the full screen: of about 310,000 compounds, about 14,000 (4.5%) showed an effect of 50% or more. The effect is printed as a negative number. For the sample, strong results were picked, then their nearest neighbours and some compounds at random.
# Target: human ether-à-go-go-related gene (hERG) potassium channel (human, UniProt Q12809)
# Experiment: primary screen, population patch clamp on CHO cells stably expressing hERG; higher = less effect of the substance
# 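Note: peak tail current of the secondary pulse compared with the same well before compound.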
# Chain of human ether-à-go-go-related gene (hERG) potassium channel (Q12809 whole entry, looked up): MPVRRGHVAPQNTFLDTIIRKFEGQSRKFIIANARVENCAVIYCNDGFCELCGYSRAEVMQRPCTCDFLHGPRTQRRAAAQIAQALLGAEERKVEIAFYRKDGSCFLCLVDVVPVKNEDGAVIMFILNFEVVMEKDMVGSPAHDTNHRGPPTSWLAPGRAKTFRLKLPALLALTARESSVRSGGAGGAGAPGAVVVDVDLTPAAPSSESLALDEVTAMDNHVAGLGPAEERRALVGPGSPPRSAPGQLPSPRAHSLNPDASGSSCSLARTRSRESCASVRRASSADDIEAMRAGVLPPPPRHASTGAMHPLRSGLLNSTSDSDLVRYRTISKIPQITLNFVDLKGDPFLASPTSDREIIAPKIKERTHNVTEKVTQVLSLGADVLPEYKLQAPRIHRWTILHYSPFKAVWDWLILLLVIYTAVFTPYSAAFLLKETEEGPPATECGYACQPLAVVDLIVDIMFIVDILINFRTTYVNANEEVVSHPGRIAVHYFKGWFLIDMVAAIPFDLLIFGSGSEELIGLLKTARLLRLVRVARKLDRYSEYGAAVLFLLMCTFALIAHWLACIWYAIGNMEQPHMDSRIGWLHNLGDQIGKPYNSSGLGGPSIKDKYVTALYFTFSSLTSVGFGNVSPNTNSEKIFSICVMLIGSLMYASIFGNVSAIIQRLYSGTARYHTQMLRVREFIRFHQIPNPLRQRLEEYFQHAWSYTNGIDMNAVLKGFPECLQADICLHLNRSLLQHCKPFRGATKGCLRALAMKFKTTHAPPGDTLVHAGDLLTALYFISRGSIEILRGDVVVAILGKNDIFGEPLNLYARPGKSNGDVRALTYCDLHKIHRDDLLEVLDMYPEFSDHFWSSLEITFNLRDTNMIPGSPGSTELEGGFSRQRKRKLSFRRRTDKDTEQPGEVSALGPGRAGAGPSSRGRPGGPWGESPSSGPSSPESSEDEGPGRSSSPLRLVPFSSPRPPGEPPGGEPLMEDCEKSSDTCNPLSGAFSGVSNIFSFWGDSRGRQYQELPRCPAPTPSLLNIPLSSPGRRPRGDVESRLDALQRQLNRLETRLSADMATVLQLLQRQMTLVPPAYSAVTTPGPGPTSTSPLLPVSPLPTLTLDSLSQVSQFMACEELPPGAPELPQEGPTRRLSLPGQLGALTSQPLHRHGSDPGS
row,Compound,"hERG current change (%, negative = inhibition) at 10uM"
1,c1cc2c3c(cccc3c1)C(N1CCOCC1)=N2,-31%
2,Cc1ccc(NC(=O)c2ccc3c(=O)n4c(nc3c2)CCCCC4)nc1,-60.4%
3,CCOC(=O)c1sc(NC(=O)c2ccncc2)c(C#N)c1C,22.8%
4,COC(=O)c1sccc1NC(=O)C1CCCCC1C(=O)O (centres unmarked),14.7%
5,O=C(COc1cc(Cl)c(Cl)cc1Cl)NCCN1CCOCC1,-7.1%
6,CN(CC(=O)Nc1ccc(OC(F)(F)F)cc1)C1CCCCC1.Cl,-61.6%
7,O=C(c1ccc(S(=O)(=O)N2CCOCC2)cc1)N(Cc1ccco1)Cc1cccs1,-44.5%
8,CC(=O)c1ccccc1NC(=O)COC(=O)C1CCCN1S(=O)(=O)c1ccccc1F (centres unmarked),-0.476%
9,COc1ccc(CNc2nc3nc(-c4ccccc4)cc(=O)n3[nH]2)cc1OC,-13.1%
10,Cc1cc(OCc2cc(C(=O)N(C)C3CCOCC3)no2)cc(C)c1Cl,-13.5%
11,CC(On1nnc2ccccc21)C(=O)N1CCN(Cc2ccccc2)CC1 (centres unmarked),18.2%
12,COc1cc(OC)cc(C(=O)N2CCN(C(=O)c3ccc(OC)c(OC)c3)CC2)c1,-14%
13,CCC(=O)c1ccc(N2CCN(C(=O)c3ccccc3)CC2)c(F)c1,-70.1%
14,COc1cc(/C=N/NC(=O)Cc2ccccc2)cc([N+](=O)[O-])c1O,10%
15,COc1cc(NC(=O)COC(=O)CCCC2=NS(=O)(=O)c3ccccc3N2)cc(OC)c1,14.4%
16,COC(=O)c1[nH]c2cc(OC)ccc2c1NC(=O)CCN1CCN(c2cccc(C)c2C)CC1,-16.4%
17,COC(=O)c1sccc1NC(=S)N1CCCCC1C (centres unmarked),-25.6%
18,COc1ccc(CN2CCN(CC3CC3)CC2CCO)cc1C (centres unmarked),-0.194%
19,CCc1nnc(NC(=O)CSc2nnc(-c3cccnc3)n2C)s1,13.6%
20,Cc1ncoc1C(=O)N1CCc2c([nH]c3ccccc23)C1C(C)(C)C (centres unmarked),-65.3%
21,COCCNC(=O)CSc1nc2cc3c(cc2c(=O)n1Cc1ccco1)OCO3,-27.4%
22,COc1cccc(O)c1CN1CCCC(C(=O)c2ccccc2SC)C1 (centres unmarked),-44.1%
23,COc1ccc(OC)c(NC(=O)C2CCN(C(=O)c3cccs3)CC2)c1,15.7%

row,Compound,"hERG current change (%, negative = inhibition) at 10uM"
1,Cc1ccc(NC(=O)c2sc(C)nc2C)c(C)c1,1.97%
2,CCCCN(CC)CCCNC(=O)C1CCN(c2ncnc3c2sc2cccc(F)c23)CC1,-70.3%
3,CCOC(=O)COc1cc(OCC(=O)OCC)c2c(=O)cc(-c3ccccc3)oc2c1,-62.6%
4,CN1CCN(C(=O)c2cc3sccc3n2CC(=O)c2ccccc2)CC1,-27.6%
5,Cc1ccc(-c2nnc(OCC3CCCO3)c3ccccc23)cc1 (centres unmarked),-65.2%
6,CCCCNCC1C(Oc2ccc(Cl)cc2)C(=O)N1c1ccccc1C.Cl (centres unmarked),-65.9%
7,Cc1ccc2nc(SCC(=O)c3ccccc3)nc(=O)n2c1,-10.1%
8,Cc1ccccc1NC(=S)Nc1ccc(Br)cc1,-6.93%
9,N#CC(C#N)=Cc1ccc(N2CCCC2)cc1,4.17%
10,COc1ccc(C2C3=C(CC(C)(C)CC3=O)Oc3ncn(CCCn4ccnc4)c(=N)c32)cc1 (centres unmarked),-16.6%
11,CCCCNC(=S)N/N=C/c1ccccc1F,2.81%
12,COc1ccc(N2CC(C(=O)OCC(=O)Nc3ccccc3C)CC2=O)cc1 (centres unmarked),15.6%
13,O=C(N/C(=C\c1cccs1)C(=O)N1CCCCCC1)c1ccccc1,-32.3%
14,CCOC(=O)c1c(CSc2ccc(CC)cc2)oc2ccc(O)c(CN(C)C)c12.Cl,-55.3%
15,CCn1cc(CN2CCC(n3nccc3NC(=O)CCOc3ccccc3)CC2)cn1,-12.9%
16,Cn1cc(CC(=O)N2CCN(c3ccccc3F)CC2)c2ccccc21,-9.66%
17,COc1ccc(C(C)=O)cc1CN1C(=O)C(C)N(c2ccc(C)cc2)C1=O (centres unmarked),-25.4%
18,O=C(O)CCSc1nnnn1-c1ccccc1,-1.42%
19,O=C1NC(=O)/C(=C\c2ccccc2OCc2cccc([N+](=O)[O-])c2)N1,-5.66%
20,CC(=O)c1ccccc1OCCCCN1CCCCC1.O=C(O)C(=O)O,-59.5%
21,COc1ccc(N2CCN(CC(O)COc3cc(C)cc(C)c3)CC2)cc1.Cl (centres unmarked),-48.8%
22,Cc1c(C(=O)/C=C/N(C)C)nnn1-c1ccc(F)c(Cl)c1,2.73%
23,CN(C)CCCN(C(=O)c1ccco1)c1nc2ccc(F)cc2s1.Cl,-70.5%

row,Compound,"hERG current change (%, negative = inhibition) at 10uM"
1,CCN1CCc2nc3ccccc3c(C(=O)Nc3ccc(C#N)cc3)c2C1,-71%
2,O=C(O)COc1ccccc1/C=N/NC(=O)CN1CCN(Cc2ccccc2Cl)CC1,-0.129%
3,CC(NC(=O)c1nn(C)c(=O)c2ccccc12)c1ccc(F)cc1 (centres unmarked),-3.84%
4,O=S(=O)(c1ccc(-c2csc(=Nc3ccccc3)n2CCCN2CCOCC2)cc1)N1CCOCC1,-40.9%
5,CSc1ccc(-c2sc(Nc3ccccc3)n[n+]2-c2ccccc2)cc1.[Cl-],-46.2%
6,Cc1ccc(C(=O)Nc2cc(C(F)(F)F)ccc2-n2cncn2)o1,-9.88%
7,O=C(Nc1ccc(N2CCN(C(=O)c3ccco3)CC2)c(Cl)c1)c1cc2ccccc2o1,-67.9%
8,CCOC(=O)CSCC(=O)N1N=C(c2cccs2)CC1c1ccc(F)cc1 (centres unmarked),-34.1%
9,Cc1cc(OCCCCNC(C)C)cc(C(C)C)c1.O=C(O)C(=O)O,-29.6%
10,COc1cccc(N(C(=O)c2sc(C)nc2C)C(C(=O)NCC2CCCO2)c2ccccc2)c1 (centres unmarked),-8.87%
11,CCCN(CCC)S(=O)(=O)c1ccc(N2CCCC2=O)c([N+](=O)[O-])c1,-19.3%
12,COc1ccc(NC(=O)NCCN2CCN(c3cccc(Cl)c3)CC2)cc1,-31.6%
13,CCN(CC)CCN(C(=O)c1ccc2c(c1)CCCC2)c1nc2ccc(F)cc2s1.Cl,-1.94%
14,Cc1cccc(-c2nc(CN3CCCC(C(=O)NC4CCC(C)CC4)C3)c(C)o2)c1 (centres unmarked),-68.4%
15,Cc1[nH]n(-c2ccc([N+](=O)[O-])cc2)c(=O)c1C=NCCc1ccc(S(N)(=O)=O)cc1,10.7%
16,COc1ccc(NC(=O)CCCn2c(=O)c3sccc3n(Cc3cccc(C)c3)c2=O)cc1,12.7%
17,CCn1cc(C(=O)NCc2ccco2)c(=O)c2ccc(C)nc21,16.9%
18,O=C(O)Cc1csc(-c2cccc(F)c2)n1,19.1%
19,COc1cc([N+](=O)[O-])ccc1NC(=O)Nc1ccc2c(c1)OCCO2,25.3%
20,Cc1ccc(C)c(C(C)NC(=O)C2CCCO2)c1 (centres unmarked),17.6%
21,CCC(c1nnnn1Cc1ccc(F)cc1)N1CCN(C)CC1 (centres unmarked),-1.38%
22,NC(=S)/N=C/c1c(O)[nH]c(=O)[nH]c1=O,12.5%
23,CN1CCN(CCCNC(=O)CCN2C(=O)COc3ccccc32)CC1,0.334%

row,Compound,"hERG current change (%, negative = inhibition) at 10uM"
1,CCCCNC(=S)N(C)/N=C/c1ccc(F)cc1,-8.72%
2,Cc1cc(C)nc(NC(=O)c2c(F)c(F)c(F)c(C(=O)Nc3cc(C)cc(C)n3)c2F)c1,-8.14%
3,CC1(CCc2ccc3c(c2)OCO3)NCCc2c1[nH]c1ccccc21.Cl (centres unmarked),-85.8%
4,CC(C)CCNC(=O)CCn1nc(-c2ccccc2)ccc1=O,-46.8%
5,NC(=O)CSc1nc2ccccc2c(=O)n1Cc1ccco1,-36%
6,CN(C)C(=O)CSc1nc2ccccc2c(=O)[nH]1,22%
7,Cc1cc(Br)c2nc3c(c(C(=O)O)c2c1)CCCCC3,4.41%
8,CC(C)N1CCN(Cc2ccc3c(c2)Cc2ccccc2-3)CC1CCO (centres unmarked),-52.4%
9,CN(Cc1ccc(Cl)s1)C(=O)CNC(=O)CNC(=O)c1ccc(Cl)cc1Cl,-56.8%
10,CCCCn1c(SCC(=O)Nc2cccc(OC)c2)nc2ccc(N3CCOCC3)cc2c1=O,-9.77%
11,Cc1cc(C)n2nc(SCC(=O)N/N=C/c3ccccn3)nc2n1,3.74%
12,Cc1ccc(CNC(=O)c2oc3ccc(S(=O)(=O)N4CCC5(CC4)OCCO5)cc3c2C)cc1,-3.35%
13,O=C(NCc1cccnc1)C(=O)NCC1CCCO1 (centres unmarked),21.5%
14,CC1=C(C)CC(C(=O)NCCc2ccccc2)C(C(=O)O)C1 (centres unmarked),-10.8%
15,CN(C)CCN(C(=O)c1cc(Cl)sc1Cl)c1nc2ccc(F)cc2s1.Cl,-67.3%
16,O=C(NCc1ccccn1)C(=O)NCC1OCCN1S(=O)(=O)c1ccc(F)cc1 (centres unmarked),11.7%
17,O=C(NCCCN1CCOCC1)c1sc2cc(F)ccc2c1Cl,-44%
18,CCOc1ccc(N(CC)C(=O)CCS(=O)(=O)c2cccc3nonc23)cc1,-4.92%
19,Cc1nc2ccccc2c2oc(C(=O)NCCN3CCN(C)CC3)cc12,12.4%
20,O=C(O)c1cccc(S(=O)(=O)Nc2ccc3c(c2)OCO3)c1,23.4%
21,CCOC(=O)c1[nH]ncc1CN1CCCC(C(=O)c2cccc(Cl)c2)C1 (centres unmarked),-22.6%
22,Cc1ccnc2nc(C(=O)OCCOc3cccc(Br)c3)nn12,-27.9%
23,Cc1cc(C)c2nc(N(CCCN(C)C)C(=O)c3ccc4c(c3)OCCO4)sc2c1.Cl,-51.2%

# Reference: paper PMC4336329 (PLoS ONE, 2015)
